Among all 400,000 compounds or so, about 2,200 (0.55%) were called active. Another 1% or so got no clear call; they are omitted. The sample holds actives, similar compounds and a random draw of the others, so the mix is not that of the screen. The call rests on the fitted dose curve; in most records, active means well fitted inhibition curve with a large enough effect; inconclusive means small, poorly fitted or top-dose-only effect, or another doubt; inactive means no such curve, though single readings can be large or run the other way.
target: DNA polymerase kappa (Homo sapiens) (UniProt Q9UBT6); assay: qHTS for Inhibitors of Polymerase Kappa; settings: purified Pol kappa, fluorescent DNA synthesis assay, 10 min; series mostly up to 107 µM; activity, negative = inhibition: at the top concentration
Sequence (Q9UBT6 whole entry, looked up): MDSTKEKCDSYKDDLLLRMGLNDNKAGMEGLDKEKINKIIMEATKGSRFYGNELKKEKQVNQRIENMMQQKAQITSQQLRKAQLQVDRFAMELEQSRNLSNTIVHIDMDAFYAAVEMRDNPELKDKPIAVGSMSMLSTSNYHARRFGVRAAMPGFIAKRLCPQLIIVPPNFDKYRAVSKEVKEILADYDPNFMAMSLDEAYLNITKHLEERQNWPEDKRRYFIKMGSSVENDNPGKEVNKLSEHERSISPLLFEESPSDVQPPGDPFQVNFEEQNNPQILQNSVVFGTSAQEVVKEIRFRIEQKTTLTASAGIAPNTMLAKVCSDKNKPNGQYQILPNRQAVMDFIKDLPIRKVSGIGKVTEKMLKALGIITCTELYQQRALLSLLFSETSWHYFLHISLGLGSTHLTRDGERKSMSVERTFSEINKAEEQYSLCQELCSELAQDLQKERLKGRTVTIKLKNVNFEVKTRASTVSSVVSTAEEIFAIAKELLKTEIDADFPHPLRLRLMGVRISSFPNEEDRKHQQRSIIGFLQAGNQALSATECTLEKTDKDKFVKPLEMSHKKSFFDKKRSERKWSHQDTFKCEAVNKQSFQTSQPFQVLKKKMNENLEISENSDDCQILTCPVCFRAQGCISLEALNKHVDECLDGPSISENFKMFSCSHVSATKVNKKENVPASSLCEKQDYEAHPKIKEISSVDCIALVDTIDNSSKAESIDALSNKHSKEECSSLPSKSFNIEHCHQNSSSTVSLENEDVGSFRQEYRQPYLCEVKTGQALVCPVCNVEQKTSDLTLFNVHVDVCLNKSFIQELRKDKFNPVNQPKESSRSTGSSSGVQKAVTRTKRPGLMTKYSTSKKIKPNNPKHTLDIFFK
Method: The processing and repair of DNA interstrand crosslinks (ICL) in eukaryotic cells are extremely complex, potentially involving multiple DNA repair and damage tolerance pathways, including homologous recombination, nucleotide excision repair, translesion synthesis (TLS), and cell cycle checkpoints.
To that end, in a collaboration between the Oregon Health & Science University and the NIH Chemical Genomics Center a 1536-well high-throughput screen was developed. This fluorescent screen was assayed against the NIH Molecular Libraries Small Molecule Repository (MLSMR) to discover inhibitors of Pol Kappa.
NIH Chemical Genomics Center [NCGC]
NIH Molecular Libraries Probe Centers Network [MLPCN]
Assay Submitter (PI): Stephen Lloyd, Oregon Health & Science University
Three microliters of reagents (buffer in column 3 and 4 as negative control and 10 nM Pol kappa in columns 1, 2, and 5-48) were dispensed into a 1536-well black solid-bottom plate. Compounds (23 nL) were transferred via Kalypsys pin tool equipped with 1536-pin array. The plates were then incubated for 15 min at room temperature, and 1 uL substrate (50 nM final concentration) were then added to start the reaction and kinetically read twice at 0 min and 10 min on the Viewlux reader
On the % scale 0 is the no-effect control and ±100 the full control effect; potency means the concentration at half of the fitted maximal effect.

Potency, active:
O=c1cc(-c2ccc(O)cc2)oc2c(-c3cc(-c4cc(=O)c5c(O)cc(O)cc5o4)ccc3O)c(O)ccc12 26.7 µM
CCc1ccc(NC(=O)C2CCCN2S(=O)(=O)c2ccc3nc(-c4ccccc4)[nH]c3c2)cc1 (stereo unspecified) 89.1 µM
O=C(O)c1ccc(NS(=O)(=O)c2ccc3c(c2)C(=O)c2cc(S(=O)(=O)Nc4ccc(C(=O)O)cc4)ccc2-3)cc1 79.4 µM
Cc1ccc(C(=O)O)cc1-c1ccc(/C=C2\SC(=O)N(CC(=O)Nc3ccc4c(c3)OCO4)C2=O)o1 28.2 µM
N#C/C(=C\c1ccc(O)c(O)c1)C(N)=O 10 µM
C=C(C)C(=O)Nc1cccc(C2=NOC3(C2)C[C@H](C(N)=O)N(C(=O)C(c2ccccc2)c2ccccc2)C3)c1 (stereo partly specified) 25.1 µM
CCOc1cccc2c1N[C@@H](c1ccc(C(=O)O)cc1)[C@H]1CC=C[C@@H]21 3.98 µM
COc1ccc2[nH]c(C(=O)N/N=C/c3cc(OC)c(OC)c(OC)c3)cc2c1 50.1 µM
COc1cccc2c1C(=O)c1c(O)c3c(c(O)c1C2=O)CC(O)(C(C)=NNC(=O)c1ccc(Cl)c(Cl)c1)CC3OC1CC(N)C(O)C(C)O1 (stereo unspecified) 17.8 µM
O=c1cc(-c2ccc(O)c(O)c2)oc2cccc(O)c12 6.31 µM
COc1ccc(Cc2nnc(NC(=O)Cc3cccs3)s2)cc1 14.1 µM
Nc1ccc2nc3c(=O)[nH]c(=S)[nH]c3nc2c1 2.24 µM
O=C(c1ccc(CS(=O)(=O)c2ccccc2)o1)N1CCN(c2ccccc2)CC1 79.4 µM
CC(=O)Oc1c2c(c3c(c1CC=C(C)C)O[C@@]14C(=CC5CC1C(C)(C)OC4(C/C=C(\C)C(=O)O)C5=O)C3=O)OC(C)(CCC=C(C)C)C=C2 (stereo partly specified) 31.6 µM
N#Cc1ccc[n+](CC(=O)c2ccc(O)c(O)c2)c1 0.891 µM
COc1ccc(Br)cc1/C=N/Nc1ccc(S(=O)(=O)Nc2ccccc2C(=O)O)cc1[N+](=O)[O-] 39.8 µM
c1ccc2c(Nc3ccncc3)nc(-c3ccoc3)nc2c1 28.2 µM

Potency, inactive:
O=C(NC(=S)Nc1ncccn1)c1ccccc1Br

activity, negative = inhibition, inactive:
CC(C)[C@H](CO)Nc1nc(Nc2cc(N)cc(Cl)c2)c2ncn(C(C)C)c2n1 -6.51% [at 19.4 µM]
COc1cccc(Cn2c(=O)cnc3cncnc32)c1 3.62% [at 60.1 µM]
COc1ccc(CCC(=O)c2c(O)cc(OC3OC(CO)C(O)C(O)C3O[C@@H]3OC(C)C(O)C(O)C3O)cc2O)cc1O (stereo partly specified) -13.4% [at 60.1 µM]
NCCC(=O)c1ccccc1N 1.11% [at 19.4 µM]
Cc1ccc(C(=O)N/C(=C\c2ccco2)C(=O)NC2CCS(=O)(=O)C2)cc1 (stereo unspecified) -2.02%
NC(=O)Nc1ccc(/C=C/c2ccnc3ccccc23)cc1 3.65%
COc1ccc(CNc2ncnc3ccc(-c4cccnc4)cc23)c(OC)c1 8.03% [at 60.1 µM]
CCOC(=O)Cn1c(=O)sc2cccc(Cl)c21 -6.5% [at 12 µM]
COc1ccc(NC(=O)CSc2nc3ccccc3[nH]2)cc1 12.5%
O=C(c1cnccn1)N1CCC2(CCCN(Cc3ccccc3)C2)CC1 -6.98% [at 60.1 µM]
CCN(CC)/[N+]([O-])=N/OCOC(=O)Cc1c(C)n(C(=O)c2ccc(Cl)cc2)c2ccc(OC)cc12 -20.9%
Cc1cccc(NC(=O)CSc2nc(-c3ccco3)cc(C(F)(F)F)n2)c1C 0.715%
O=c1c(-c2ccc(F)cc2)nc2cnc(N3CCNCC3)nc2n1Cc1cccs1 0.0971% [at 60.1 µM]
Cc1cc(N(C)C)nc(Cl)n1 -8.53% [at 12 µM]
COC(=O)N1CCC[C@@]2(CCN(C(=O)NC(C)C)C2)C1 1.95% [at 60.1 µM]
Cc1cn([C@H]2CC(F)[C@@H](CO)O2)c(=O)[nH]c1=O (stereo partly specified) -4.8% [at 19.4 µM]
C=CC(=O)c1ccc2ccccc2c1 7.32% [at 19.4 µM]
CC(C)(C)n1ncc2c(=O)n(Cc3ccc(C(=O)c4ccccc4)cc3)cnc21 10.6%
COc1ccc(CNc2ncncc2-c2ccccc2OC)c(OC)c1 -3.98% [at 60.1 µM]
CC1(C)C=Cc2c(ccc(C(=O)/C=C/c3ccccc3)c2O)O1 -9.34%
CCCN1C(=O)C(NS(=O)(=O)c2ccc(N)cc2)(C(F)(F)F)C(C(=O)OC)=C1C (stereo unspecified) -9.7%
COc1cccc(-c2cc(=O)c3cc(NC(=O)c4ccc(C)cc4)ccc3[nH]2)c1 -14.5% [at 60.1 µM]
Nc1nc2c(nc(Cl)n2C2OC(CO)C(O)C2O)c(=O)[nH]1 (stereo unspecified) -1.67% [at 60.1 µM]
CCOc1cccc(CC(=O)N2CCc3c([nH]c4ccccc34)C2c2ccc(F)cc2)c1OCC (stereo unspecified) -5.26% [at 60.1 µM]
Nc1ccc(/C=C/c2ccnc3ccccc23)c([N+](=O)[O-])c1 -5.61%
COc1ccc(S(=O)(=O)N2CCN(CC(=O)N3CCOCC3)CC2)cc1OC -0.432%
O=C(c1ccco1)N1CCC2(CC1)CCN(c1ncccn1)CC2 4.69% [at 60.1 µM]
Oc1ccc(Cl)c2c1CCC2 2.83% [at 19.4 µM]
CCC(C)N(c1ccc(/C=C/c2ccnc3ccccc23)cc1)C(C)CC (stereo unspecified) -5.7%
CN(C)c1ccc(/C=C/c2sc3ccccc3[n+]2CCCCBr)cc1 -23.3%
CC(C)=CCC[C@]1(C)[C@@H](CC=C(C)C)C[C@@]2(CC=C(C)C)C(=O)[C@]1(C(=O)C(C)C)C(=O)C(CC=C(C)C)=C2O -7.28% [at 19.4 µM]
O=C(c1ccc(Br)o1)N1CCN(CCOc2ccccc2)CC1 -8.95%
CCC(=O)Nc1cccc(C2=NOC3(C2)C[C@@H](C(N)=O)N(C(=O)c2cc([N+](=O)[O-])cc([N+](=O)[O-])c2C)C3)c1 (stereo partly specified) -5.6%
CN(C)c1ccc(/C=c2\[nH]c(=O)/c(=C/c3ccc(N(C)C)cc3)[nH]c2=O)cc1 -2.21%
Cc1ccc(Cn2cnc3c(cnn3C(C)(C)C)c2=O)c(F)c1 -5.83%
COc1ccc(S(=O)(=O)NC(C)c2ccccc2)cc1C(=O)N1CCCCC1 (stereo unspecified) -6.85%
COCCn1c(=O)c(CCc2ccccc2)nc2cnc(N3CCNCC3)nc21 2.58% [at 60.1 µM]
COc1cc(OC)c(/C=C/c2ccnc3ccccc23)c(OC)c1 -1.63%
COc1ccccc1C(=O)NC(=O)COC(=O)c1ccco1 4.84%
C=CCC1CCC(=O)N2CCCC12 (stereo unspecified) -5.47% [at 158 µM]
Cc1cnc(CNc2cc(-c3c(C)noc3C)ncn2)cn1 0.34% [at 60.1 µM]
C[C@]12CC[C@@H]3C(=CCc4cc(O)ccc43)[C@@H]1CCC2=O -6.88% [at 12 µM]
O=C1C(c2[nH]c3ccccc3c2O)=Nc2ccccc21 -10.8% [at 19.4 µM]
CN(C)C(CNC(=O)CCCOc1ccccc1)c1ccco1 (stereo unspecified) -16.8%
CCOc1ccccc1C1NC(=O)NC(C)=C1C(=O)OCc1ccco1 (stereo unspecified) -12.9%
C=C1/C(=C\C=C2\CCCC3(C)C2CCC3C(C)/C=C/C(O)C2CC2)CC(O)CC1O (stereo unspecified) 0.818% [at 60.1 µM]
O=S(=O)(c1cc(Cl)ccc1Cl)N1CCN(Cc2ccco2)CC1 -8.66%
Cc1cc(C)c2nc(-c3cccnc3)cc(C(=O)Nc3ccc(S(=O)(=O)Nc4onc(C)c4C)cc3)c2c1 -13.6%
CC(C)(CNC(=O)c1ccc(Cl)c(S(=O)(=O)N2CCc3ccccc3C2)c1)N1CCOCC1 -1.47%
COC(=O)N1CCC2(CCCN(c3ccncc3)C2)CC1 -15.3% [at 60.1 µM]
SCc1nc2ccc(Cl)cc2[nH]1 4.08%
O=C(Nc1cccc(C(F)(F)F)c1)c1cc(Br)cc(Br)c1O -0.617% [at 19.4 µM]
C=C1C(=O)C23C(O)C1CCC2[C@]12COC3(O)C(O)C1C(C)(C)CC[C@H]2O (stereo partly specified) -19.2% [at 60.1 µM]
COCOc1cc(O)c(C(=O)/C=C/c2ccc(OCOC)c(OCOC)c2)c(OCOC)c1 8.25%
Cc1c(CCO)sc[n+]1CC(=O)c1ccc2ccccc2c1 -1.46%
OCC(CO)NC1C[C@](O)(CO)[C@@H](O)[C@H](O)[C@H]1O (stereo partly specified) -3.61% [at 60.1 µM]
CS(=O)(=O)N1CCC2(CCN(c3ccncc3)CC2)CC1 -15.5% [at 60.1 µM]
FC(F)(F)c1ccccc1-c1nc(-n2ccnc2)c2ccccc2n1 0.364% [at 60.1 µM]
Cc1ccc(-c2nnc(Nc3ccc(C(=O)N(C)C)cc3)c3ccccc23)cc1S(N)(=O)=O -16%
CC(C)(C)C1C/C(=C/c2ccco2)C(=O)/C(=C/c2ccco2)C1 (stereo unspecified) -25%
Cc1ccc(S(=O)(=O)N2CCCC2C(=O)OCc2nc3sc(C)c(C)c3c(=O)[nH]2)cc1 (stereo unspecified) -2.3%
CC(=O)/C(C)=N\O -8.23% [at 19.4 µM]
CCc1c2c(nc3ccc(O)cc13)-c1cc3c(c(=O)n1C2)COC(=O)[C@]3(O)CC 8.42% [at 60.1 µM]
Cc1cccc(-c2nnc(SC(C)C(=O)Nc3ccccc3)n2C)c1 (stereo unspecified) -10.1%
COc1cccc(-c2nc(Nc3ccncc3)c3ccccc3n2)c1 -8.84% [at 60.1 µM]
COCCn1c(=O)c(-c2ccc(OC)cc2)nc2cnc(Oc3cccc(Cl)c3)nc21 -1.11% [at 60.1 µM]
O=P(O)(O)C(O)c1ccc2ccccc2c1 (stereo unspecified) 8.31% [at 19.4 µM]
O=C(c1cc(C(F)(F)F)cc(C(F)(F)F)c1)N1CCC2(CCCN(c3ccccn3)C2)CC1 -9.22% [at 60.1 µM]

— PubChem BioAssay AID588579 (National Center for Advancing Translational Sciences (NCATS), 2011)
